{"source": "the supplement of paper PMC11001985", "data": [{"compound": "C#CCNC(=O)CCSSCCC(=O)NCCc1ccc(C=O)c(C=O)c1", "assay": "lysine labeling ratio R10:1 (500 µM / 50 µM probe), SILAC-ABPP in living cells; higher = lower intrinsic lysine reactivity toward the probe, active = 2 or less", "conditions": "HeLa; probe concentrations 500 vs 50 µM", "summary_of_the_method": "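With forward and reverse label swaps, light and heavy SILAC HeLa cells, alive and in PBS at room temperature, were exposed to either 500 µM or 50 µM of an alkyne-tagged lysine probe bearing a disulfide link. After mixing, lysates were clicked to biotin-azide, cut with trypsin, pulled down on neutravidin, freed with DTT, alkylated and analysed on a TIMS-TOF Pro by LC-MS/MS. The per-lysine value R is the median over forward and reverse replicates of the filtered median high-probe/low-probe MS1 peptide ratio. It is capped at 20.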", "values": [{"target": "DDX5 (lysine site: K490) (UniProt P17844)", "lysine labeling ratio R10:1": "5.18 (inactive)"}, {"target": "ST13 (lysine site: K230) (UniProt P50502)", "lysine labeling ratio R10:1": "4.87 (inactive)"}, {"target": "XRCC6 (lysine site: K129) (UniProt P12956)", "lysine labeling ratio R10:1": "1.62 (active)"}, {"target": "RPS19 (lysine site: K97) (UniProt P39019)", "lysine labeling ratio R10:1": "1.48 (active)"}, {"target": "WDR1 (lysine site: K569) (UniProt O75083)", "lysine labeling ratio R10:1": "5.89 (inactive)"}, {"target": "ARHGDIA (lysine site: K43) (UniProt P52565)", "lysine labeling ratio R10:1": "1.51 (active)"}, {"target": "ITGA5 (lysine site: K965) (UniProt P08648)", "sequence (P08648 whole entry)": "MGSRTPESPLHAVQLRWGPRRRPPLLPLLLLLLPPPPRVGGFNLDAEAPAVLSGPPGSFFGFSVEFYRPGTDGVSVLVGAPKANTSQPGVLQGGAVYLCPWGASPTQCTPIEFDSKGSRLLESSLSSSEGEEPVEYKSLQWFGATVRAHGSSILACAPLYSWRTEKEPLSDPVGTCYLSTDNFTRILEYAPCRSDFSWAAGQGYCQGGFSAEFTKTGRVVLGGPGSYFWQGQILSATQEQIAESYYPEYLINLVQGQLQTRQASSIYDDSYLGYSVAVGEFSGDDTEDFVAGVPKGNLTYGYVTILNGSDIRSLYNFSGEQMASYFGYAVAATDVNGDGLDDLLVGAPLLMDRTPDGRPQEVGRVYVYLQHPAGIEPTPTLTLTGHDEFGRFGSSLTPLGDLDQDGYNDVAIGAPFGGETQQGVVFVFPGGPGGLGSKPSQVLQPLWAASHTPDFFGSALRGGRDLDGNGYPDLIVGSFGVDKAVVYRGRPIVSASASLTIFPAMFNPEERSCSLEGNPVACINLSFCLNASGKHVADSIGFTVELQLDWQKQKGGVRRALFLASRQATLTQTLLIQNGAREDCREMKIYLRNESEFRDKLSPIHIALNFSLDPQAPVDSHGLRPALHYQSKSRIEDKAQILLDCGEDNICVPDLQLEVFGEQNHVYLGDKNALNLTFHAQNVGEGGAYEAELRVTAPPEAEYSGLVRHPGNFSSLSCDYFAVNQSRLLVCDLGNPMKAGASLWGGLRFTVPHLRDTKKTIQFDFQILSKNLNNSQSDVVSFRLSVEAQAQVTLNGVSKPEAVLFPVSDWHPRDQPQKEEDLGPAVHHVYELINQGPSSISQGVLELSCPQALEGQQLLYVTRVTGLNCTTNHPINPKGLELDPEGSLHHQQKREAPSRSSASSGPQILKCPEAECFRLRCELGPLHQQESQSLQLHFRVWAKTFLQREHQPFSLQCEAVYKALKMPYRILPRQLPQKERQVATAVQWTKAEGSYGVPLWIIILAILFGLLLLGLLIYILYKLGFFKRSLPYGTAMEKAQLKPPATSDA", "lysine labeling ratio R10:1": "0.705 (active)"}, {"target": "CCT2 (lysine site: K135) (UniProt P78371)", "lysine labeling ratio R10:1": "2.8 (inactive)"}, {"target": "GPI (lysine site: K440) (UniProt P06744)", "lysine labeling ratio R10:1": "1.78 (active)"}, {"target": "RPL12 (lysine site: K54) (UniProt P30050)", "lysine labeling ratio R10:1": "0.658 (active)"}, {"target": "SLC4A2 (lysine site: K893) (UniProt P04920)", "lysine labeling ratio R10:1": "3.14 (inactive)"}, {"target": "UniProt Q15697 (lysine site: K143)", "lysine labeling ratio R10:1": "2.8 (inactive)"}, {"target": "GPC1 (lysine site: K358) (UniProt P35052)", "lysine labeling ratio R10:1": "1.32 (active)"}, {"target": "ITGB5 (lysine site: K170) (UniProt P18084)", "lysine labeling ratio R10:1": "3.44 (inactive)"}, {"target": "ITGA5 (lysine site: K588) (UniProt P08648)", "lysine labeling ratio R10:1": "1.72 (active)"}, {"target": "SLC39A6 (lysine site: K164) (UniProt Q13433)", "sequence (Q13433 whole entry)": "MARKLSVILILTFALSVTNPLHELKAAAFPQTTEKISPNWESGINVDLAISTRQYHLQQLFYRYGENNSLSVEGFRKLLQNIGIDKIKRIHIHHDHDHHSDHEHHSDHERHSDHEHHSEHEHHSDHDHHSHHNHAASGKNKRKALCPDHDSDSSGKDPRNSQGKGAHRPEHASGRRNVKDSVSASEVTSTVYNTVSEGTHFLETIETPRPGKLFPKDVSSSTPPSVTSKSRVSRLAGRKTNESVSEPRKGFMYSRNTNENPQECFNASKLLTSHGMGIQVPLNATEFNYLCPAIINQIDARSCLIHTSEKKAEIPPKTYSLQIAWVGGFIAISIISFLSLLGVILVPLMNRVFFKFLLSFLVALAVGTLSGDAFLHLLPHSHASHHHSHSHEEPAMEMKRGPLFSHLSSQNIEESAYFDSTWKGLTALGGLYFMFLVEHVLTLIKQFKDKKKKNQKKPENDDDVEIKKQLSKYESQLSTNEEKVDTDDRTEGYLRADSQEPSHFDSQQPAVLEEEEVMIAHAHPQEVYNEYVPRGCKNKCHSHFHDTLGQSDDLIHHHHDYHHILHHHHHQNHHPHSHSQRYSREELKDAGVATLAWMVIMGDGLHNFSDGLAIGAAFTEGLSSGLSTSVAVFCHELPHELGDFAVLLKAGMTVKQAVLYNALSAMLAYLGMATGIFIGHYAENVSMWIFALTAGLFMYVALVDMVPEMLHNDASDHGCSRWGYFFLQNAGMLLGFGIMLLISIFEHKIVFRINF", "lysine labeling ratio R10:1": "7.08 (inactive)"}, {"target": "ENO1 (lysine site: K256) (UniProt P06733)", "sequence (P06733 whole entry)": "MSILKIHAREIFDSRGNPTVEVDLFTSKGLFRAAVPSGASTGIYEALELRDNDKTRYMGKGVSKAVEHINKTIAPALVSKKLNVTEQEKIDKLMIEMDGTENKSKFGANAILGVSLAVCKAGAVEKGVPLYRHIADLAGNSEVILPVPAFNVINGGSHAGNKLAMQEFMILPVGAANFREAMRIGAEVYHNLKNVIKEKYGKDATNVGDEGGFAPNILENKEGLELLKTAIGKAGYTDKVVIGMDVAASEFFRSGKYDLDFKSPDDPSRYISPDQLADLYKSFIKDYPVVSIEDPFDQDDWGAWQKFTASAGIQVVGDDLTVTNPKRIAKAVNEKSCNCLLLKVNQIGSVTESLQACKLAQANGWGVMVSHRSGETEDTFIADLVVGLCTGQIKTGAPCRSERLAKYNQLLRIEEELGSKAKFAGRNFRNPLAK", "lysine labeling ratio R10:1": "1.87 (active)"}, {"target": "MYH9 (lysine site: K1648) (UniProt P35579)", "lysine labeling ratio R10:1": "1.22 (active)"}, {"target": "PLOD2 (lysine site: K412) (UniProt O00469)", "lysine labeling ratio R10:1": "7.56 (inactive)"}, {"target": "HEXB (lysine site: K517) (UniProt P07686)", "lysine labeling ratio R10:1": "2.41 (inactive)"}, {"target": "LMO7 (lysine site: K305) (UniProt Q8WWI1)", "lysine labeling ratio R10:1": "3.84 (inactive)"}, {"target": "VIM (lysine site: K120) (UniProt P08670)", "lysine labeling ratio R10:1": "10 (inactive)"}, {"target": "CDCP1 (lysine site: K413) (UniProt Q9H5V8)", "lysine labeling ratio R10:1": "1.38 (active)"}, {"target": "UniProt Q6NZI2 (lysine site: K265)", "sequence (Q6NZI2 whole entry)": "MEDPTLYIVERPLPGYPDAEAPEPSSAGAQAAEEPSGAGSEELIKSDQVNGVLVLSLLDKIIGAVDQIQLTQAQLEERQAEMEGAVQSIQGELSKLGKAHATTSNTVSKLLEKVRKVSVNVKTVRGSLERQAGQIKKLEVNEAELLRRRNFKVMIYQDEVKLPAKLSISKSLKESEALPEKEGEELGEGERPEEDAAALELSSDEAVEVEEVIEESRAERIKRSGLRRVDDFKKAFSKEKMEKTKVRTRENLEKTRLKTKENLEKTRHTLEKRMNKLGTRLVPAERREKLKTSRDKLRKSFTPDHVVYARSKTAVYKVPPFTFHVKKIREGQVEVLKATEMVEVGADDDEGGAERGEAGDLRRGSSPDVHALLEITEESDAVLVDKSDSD", "lysine labeling ratio R10:1": "4.28 (inactive)"}, {"target": "VAPA (lysine site: K188) (UniProt Q9P0L0)", "lysine labeling ratio R10:1": "1.99 (active)"}, {"target": "UGDH (lysine site: K107) (UniProt O60701)", "lysine labeling ratio R10:1": "1.1 (active)"}, {"target": "EPCAM (lysine site: K160) (UniProt P16422)", "lysine labeling ratio R10:1": "2.33 (inactive)"}, {"target": "ANXA2 (lysine site: K49) (UniProt P07355)", "lysine labeling ratio R10:1": "3.95 (inactive)"}, {"target": "UniProt Q29980 (lysine site: K190)", "lysine labeling ratio R10:1": "1.17 (active)"}, {"target": "ENO1 (lysine site: K262) (UniProt P06733)", "lysine labeling ratio R10:1": "2.83 (inactive)"}, {"target": "ITGA6 (lysine site: K310) (UniProt P23229)", "lysine labeling ratio R10:1": "1.72 (active)"}, {"target": "RPS19 (lysine site: K7) (UniProt P39019)", "lysine labeling ratio R10:1": "4.55 (inactive)"}, {"target": "UniProt P62280 (lysine site: K32)", "lysine labeling ratio R10:1": "4.32 (inactive)"}, {"target": "UniProt Q15149 (lysine site: K1528)", "lysine labeling ratio R10:1": "1.47 (active)"}, {"target": "UniProt Q32P28 (lysine site: K437)", "lysine labeling ratio R10:1": "1.13 (active)"}, {"target": "UniProt P62273 (lysine site: K13)", "lysine labeling ratio R10:1": "1.45 (active)"}, {"target": "TFRC (lysine site: K439) (UniProt P02786)", "lysine labeling ratio R10:1": "2.93 (inactive)"}, {"target": "SPTAN1 (lysine site: K2195) (UniProt Q13813)", "sequence (Q13813 whole entry)": "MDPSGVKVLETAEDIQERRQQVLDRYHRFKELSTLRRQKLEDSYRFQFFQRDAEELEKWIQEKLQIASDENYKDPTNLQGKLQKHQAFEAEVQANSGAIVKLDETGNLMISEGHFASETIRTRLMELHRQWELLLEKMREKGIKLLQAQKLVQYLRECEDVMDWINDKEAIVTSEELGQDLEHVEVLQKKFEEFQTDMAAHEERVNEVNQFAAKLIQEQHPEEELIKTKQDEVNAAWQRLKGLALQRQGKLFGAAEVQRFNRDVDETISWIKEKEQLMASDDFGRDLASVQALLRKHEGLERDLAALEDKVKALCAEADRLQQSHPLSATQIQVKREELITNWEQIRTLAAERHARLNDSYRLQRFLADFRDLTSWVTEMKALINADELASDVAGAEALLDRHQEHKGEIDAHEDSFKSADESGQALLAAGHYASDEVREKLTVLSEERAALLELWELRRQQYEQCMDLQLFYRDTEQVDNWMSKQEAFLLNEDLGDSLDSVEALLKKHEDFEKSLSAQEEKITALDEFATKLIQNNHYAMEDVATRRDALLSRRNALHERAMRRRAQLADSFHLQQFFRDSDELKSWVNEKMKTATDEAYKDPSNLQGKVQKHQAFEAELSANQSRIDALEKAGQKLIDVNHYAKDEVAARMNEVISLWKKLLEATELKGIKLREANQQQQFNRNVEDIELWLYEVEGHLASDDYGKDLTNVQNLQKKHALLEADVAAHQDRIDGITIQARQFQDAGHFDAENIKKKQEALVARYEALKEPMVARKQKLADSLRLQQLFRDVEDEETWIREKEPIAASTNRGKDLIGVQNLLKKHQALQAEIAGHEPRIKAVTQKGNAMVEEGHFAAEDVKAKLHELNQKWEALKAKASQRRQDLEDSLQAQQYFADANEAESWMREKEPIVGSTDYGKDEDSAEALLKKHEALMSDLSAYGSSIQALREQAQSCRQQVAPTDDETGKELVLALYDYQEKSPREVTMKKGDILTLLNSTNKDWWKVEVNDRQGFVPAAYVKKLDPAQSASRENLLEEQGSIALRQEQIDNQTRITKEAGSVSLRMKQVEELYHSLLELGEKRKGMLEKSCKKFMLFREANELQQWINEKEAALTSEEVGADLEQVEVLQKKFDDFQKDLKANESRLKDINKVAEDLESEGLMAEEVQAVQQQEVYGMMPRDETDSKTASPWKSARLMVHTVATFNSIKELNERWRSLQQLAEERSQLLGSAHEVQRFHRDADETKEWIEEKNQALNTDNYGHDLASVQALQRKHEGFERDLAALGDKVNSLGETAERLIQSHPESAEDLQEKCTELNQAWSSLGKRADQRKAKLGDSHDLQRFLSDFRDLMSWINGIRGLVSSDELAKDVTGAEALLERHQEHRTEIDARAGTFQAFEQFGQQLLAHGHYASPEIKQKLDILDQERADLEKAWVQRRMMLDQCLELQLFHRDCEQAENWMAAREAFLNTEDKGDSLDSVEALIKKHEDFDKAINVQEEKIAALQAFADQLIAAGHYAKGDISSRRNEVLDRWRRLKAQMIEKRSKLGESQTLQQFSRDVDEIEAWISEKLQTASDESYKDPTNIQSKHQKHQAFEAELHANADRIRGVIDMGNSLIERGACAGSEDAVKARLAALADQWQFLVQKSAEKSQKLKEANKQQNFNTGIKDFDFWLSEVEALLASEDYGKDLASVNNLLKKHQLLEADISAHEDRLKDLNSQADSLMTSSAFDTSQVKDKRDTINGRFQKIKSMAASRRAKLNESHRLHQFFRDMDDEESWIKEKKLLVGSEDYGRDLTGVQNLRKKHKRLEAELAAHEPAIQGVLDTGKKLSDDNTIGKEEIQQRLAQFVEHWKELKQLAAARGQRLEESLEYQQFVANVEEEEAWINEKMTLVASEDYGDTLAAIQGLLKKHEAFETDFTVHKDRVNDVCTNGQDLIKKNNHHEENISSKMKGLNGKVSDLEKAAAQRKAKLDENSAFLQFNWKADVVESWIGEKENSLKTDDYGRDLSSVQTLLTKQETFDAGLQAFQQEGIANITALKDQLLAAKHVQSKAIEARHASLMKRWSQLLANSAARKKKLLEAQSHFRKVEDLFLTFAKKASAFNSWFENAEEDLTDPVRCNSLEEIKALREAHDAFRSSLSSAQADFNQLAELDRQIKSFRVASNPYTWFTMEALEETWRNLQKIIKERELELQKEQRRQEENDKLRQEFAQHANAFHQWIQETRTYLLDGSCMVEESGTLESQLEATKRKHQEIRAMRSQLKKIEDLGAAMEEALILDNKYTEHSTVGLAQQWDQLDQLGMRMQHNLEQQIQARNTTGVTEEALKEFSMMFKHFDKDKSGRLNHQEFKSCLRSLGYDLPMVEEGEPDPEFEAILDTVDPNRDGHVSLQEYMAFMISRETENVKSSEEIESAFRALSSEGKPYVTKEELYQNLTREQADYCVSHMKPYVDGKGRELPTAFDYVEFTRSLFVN", "lysine labeling ratio R10:1": "1.91 (active)"}, {"target": "GGT1 (lysine site: K181) (UniProt P19440)", "lysine labeling ratio R10:1": "1.46 (active)"}, {"target": "SPTAN1 (lysine site: K803) (UniProt Q13813)", "lysine labeling ratio R10:1": "1.86 (active)"}]}]}
